PubChem BioAssay (NCATS)
Records with an inconclusive call do not appear. Calls of active or inactive are those of the source. Unless noted, calls come from the whole dose curve; as a rule, active = well fitted curve in the direction sought with a large enough effect; inconclusive = small, poorly fitted or top-dose-only effect, or another doubt; inactive = no such curve, though single readings can be large; an effect the other way counts as inactive or inconclusive.

Columns and labels:
[1] = target: Lysosomal acid glucosylceramidase (Homo sapiens) (UniProt P04062); assay: Glucocerebrosidase-p2 (AID 348; in the data active = potency below about 10 µM; note: potency is the fitted concentration of half-maximal effect); details: purified GBA, blue fluorogenic substrate, 40 min
Sequence of Lysosomal acid glucosylceramidase (Homo sapiens) (P04062 whole entry, looked up): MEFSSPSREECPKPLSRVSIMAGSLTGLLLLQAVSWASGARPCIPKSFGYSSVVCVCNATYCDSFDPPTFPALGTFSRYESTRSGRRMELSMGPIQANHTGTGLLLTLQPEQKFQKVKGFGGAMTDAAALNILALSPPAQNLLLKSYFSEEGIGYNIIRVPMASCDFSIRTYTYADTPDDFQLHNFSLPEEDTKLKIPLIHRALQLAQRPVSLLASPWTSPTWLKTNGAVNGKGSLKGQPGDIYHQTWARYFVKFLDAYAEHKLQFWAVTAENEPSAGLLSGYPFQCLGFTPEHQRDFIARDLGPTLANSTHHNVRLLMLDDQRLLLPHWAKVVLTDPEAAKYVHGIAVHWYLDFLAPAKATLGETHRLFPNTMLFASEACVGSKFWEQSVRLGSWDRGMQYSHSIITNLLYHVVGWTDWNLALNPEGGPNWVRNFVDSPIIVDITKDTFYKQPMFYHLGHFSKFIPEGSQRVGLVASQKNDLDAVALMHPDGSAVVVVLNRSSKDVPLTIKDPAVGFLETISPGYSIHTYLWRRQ
Summary of the method: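 Normal human glucocerebrosidase (0.2 nM) with blue fluorogenic substrate (80 uM final) in citrate/phosphate pH 5.9 with 10mM sodium taurocholate, 0.01% tween-20; 40 min RT, NaOH/glycine stop; fluorescence Ex 365/Em 440; AC50 from a titration from 0.6 nM upwards.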

[2] = AP1 Signaling Pathway (AID 357; active = well fitted curve in either direction with a large enough effect, not every such curve was filed as active; note: % is set by controls: 0 for no effect and ±100 for the full control effect); details: ME-180 AP-1-bla reporter, EGF-induced, beta-lactamase ratio, 5 h; at 7.69 µM (top of the series) unless noted
Summary of the method: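 AP-1-bla ME-180 cells with beta-lactamase reporter under AP-1 response element, stimulated with EC50 EGF; compounds titrated, 5 hours at 37 degrees Celsius. CCF4 read at 460/530 nm ratio; positive and negative modulators judged by AC50.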

[3] = NFAT Signaling Pathway (AID 444; active = well fitted curve in either direction with a large enough effect, not every such curve was filed as active;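 note: carbachol stimulus at about its EC50 of 1 µM final; % is set by controls: 0 for no effect and ±100 for the full control effect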); details: Jurkat NFAT-bla M1, carbachol, beta-lactamase ratio, 5 h; at 7.69 µM (top of the series) unless noted
Summary of the method: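 Jurkat cells carrying an NFAT-driven β-lactamase reporter and co-transfected muscarinic M1 receptor were treated with compound plus carbachol (1 uM final, an EC50 level) for 5 h at 37 °C. CCF4 loading followed for 1 h at RT; 460/530 nm ratio gave %activity.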

[4] = Stat Signaling Pathway (AID 446; active = well fitted curve in either direction with a large enough effect, not every such curve was filed as active;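 note: ME-180 cervical cancer cells given 40 pM IL-6 alongside compound; SIE-controlled beta-lactamase reporter measured as 460/530 nm FRET emission ratio; % is set by controls: 0 for no effect and ±100 for the full control effect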); details: ME-180 (cervical carcinoma) SIE beta-lactamase reporter, IL-6 stimulated, 5 h; at 7.69 µM (top of the series) unless noted
Summary of the method: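 FRET read-out (405 nm excitation, 460/530 nm emission) of a beta-lactamase reporter under a STAT-inducible element in ME-180 cervical carcinoma cells. Cells with compound receive 40 pM IL-6 for 5 h. Values are normalised to AC90 stimulation and AC90 JAK-inhibitor controls.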

[5] = target: Glucocorticoid receptor (Homo sapiens) (UniProt P04150); assay: GR-GFP Redistribution (AID 450;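 active = compounds whose dose series gives a full or clear partial fitted curve of increased nuclear translocation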; note: potency is the fitted concentration of half-maximal effect); details: U2OS GR-GFP nuclear translocation, laser cytometry, 2 h
Sequence of Glucocorticoid receptor (Homo sapiens) (P04150 whole entry, looked up, the tested form may be a part): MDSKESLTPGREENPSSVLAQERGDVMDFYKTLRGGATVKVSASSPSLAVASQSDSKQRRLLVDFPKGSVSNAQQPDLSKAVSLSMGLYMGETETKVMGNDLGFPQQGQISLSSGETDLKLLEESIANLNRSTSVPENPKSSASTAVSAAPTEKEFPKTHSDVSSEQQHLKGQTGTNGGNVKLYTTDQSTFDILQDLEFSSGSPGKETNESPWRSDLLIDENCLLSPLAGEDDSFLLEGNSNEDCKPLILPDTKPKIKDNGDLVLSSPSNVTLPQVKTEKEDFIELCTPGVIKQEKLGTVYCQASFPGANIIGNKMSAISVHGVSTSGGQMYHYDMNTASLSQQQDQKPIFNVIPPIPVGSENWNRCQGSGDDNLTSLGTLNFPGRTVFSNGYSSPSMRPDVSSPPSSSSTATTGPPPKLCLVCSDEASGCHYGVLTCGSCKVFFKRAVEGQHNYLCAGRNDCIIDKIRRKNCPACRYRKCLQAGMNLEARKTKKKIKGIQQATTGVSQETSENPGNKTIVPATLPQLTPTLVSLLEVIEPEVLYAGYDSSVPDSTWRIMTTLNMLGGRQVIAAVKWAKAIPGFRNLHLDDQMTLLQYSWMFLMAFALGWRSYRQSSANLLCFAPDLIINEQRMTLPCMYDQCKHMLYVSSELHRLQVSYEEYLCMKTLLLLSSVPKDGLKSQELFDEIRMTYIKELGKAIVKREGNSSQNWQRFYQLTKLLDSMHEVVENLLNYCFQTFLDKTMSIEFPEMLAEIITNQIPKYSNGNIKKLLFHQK

[6] = target: Glucocorticoid receptor (Homo sapiens) (UniProt P04150); assay: GR-EFC Redistribution (AID 451; calls by dose curve; note: potency is the fitted concentration of half-maximal effect); details: CHO-K1 GR-EFC translocation, beta-gal luminescence, 2 h
Summary of the method: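 CHO-K1 cells stably expressing nuclear-localized β-gal enzyme acceptor and GR fused C-terminally to the enzyme donor fragment; ligand-driven nuclear translocation restores β-gal by complementation. Compounds titrated up to 46 uM final, 2 h at 37 °C; luminescence read.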

[7] = target: Mitogen-activated protein kinase 10 (Mus musculus) (UniProt Q61831); assay: JNK3 AlphaScreen Assay (AID 530; active = well fitted curve in either direction with a large enough effect, not every such curve was filed as active;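 note: kinase came from lysate of stimulated human HepG2 cells; signal reports phosphorylation of biotinylated GST-cJun 1-79 at Ser73 with 10 µM ATP; % is set by controls: 0 for no effect and ±100 for the full control effect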); details: JNK3 lysate, c-Jun phosphorylation; series mostly up to 57.1 µM
Summary of the method: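 Phosphorylation of biotinylated GST-cJun(1-79) at Ser73 is measured by AlphaScreen proximity luminescence. Enzyme is JNK3 in HepG2 lysates activated with interleukin-1beta and tumor necrosis factor alpha; ATP is 10 uM final.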

[8] = target: 3',5'-cyclic-AMP phosphodiesterase 4B (Homo sapiens) (UniProt Q07343); assay: qHTS Assay for Inhibitors of PDE-IV (AID 607; active = well fitted activation curve with a large enough effect in the main read-out, with a control signal flat, not every such curve was filed as active; note: % of control where 0% means no effect); details: HEK293 ACTOne CNG channel cells, membrane potential fluorescence; series mostly up to 22.9 µM
Sequence of 3',5'-cyclic-AMP phosphodiesterase 4B (Homo sapiens) (Q07343 whole entry, looked up): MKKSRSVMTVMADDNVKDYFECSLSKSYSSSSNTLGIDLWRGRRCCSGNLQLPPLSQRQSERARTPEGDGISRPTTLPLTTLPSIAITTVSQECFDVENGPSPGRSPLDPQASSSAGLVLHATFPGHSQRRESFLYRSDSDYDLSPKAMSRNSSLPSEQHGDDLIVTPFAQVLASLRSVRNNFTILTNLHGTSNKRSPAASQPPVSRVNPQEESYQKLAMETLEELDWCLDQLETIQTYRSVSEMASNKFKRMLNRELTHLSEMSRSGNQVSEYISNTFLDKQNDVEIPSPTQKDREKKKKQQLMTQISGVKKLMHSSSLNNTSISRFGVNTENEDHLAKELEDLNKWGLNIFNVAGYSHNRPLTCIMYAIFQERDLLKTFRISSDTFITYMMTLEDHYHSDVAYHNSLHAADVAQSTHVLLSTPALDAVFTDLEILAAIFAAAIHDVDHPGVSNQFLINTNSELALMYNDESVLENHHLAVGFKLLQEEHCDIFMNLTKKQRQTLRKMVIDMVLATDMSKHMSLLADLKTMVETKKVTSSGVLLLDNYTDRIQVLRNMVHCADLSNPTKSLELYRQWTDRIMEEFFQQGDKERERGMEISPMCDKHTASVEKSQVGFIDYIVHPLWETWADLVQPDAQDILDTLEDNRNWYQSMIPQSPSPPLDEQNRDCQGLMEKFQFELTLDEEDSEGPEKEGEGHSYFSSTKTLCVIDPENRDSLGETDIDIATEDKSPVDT
Summary of the method: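 Cell-based read-out of cAMP via a modified cyclic nucleotide-gated channel and membrane potential dye (535/590 nm) in HEK293 cells expressing PDE4 endogenously. Compounds tested up to 22.9 uM final; 100 uM RO 20-1724 reference.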

[9] = target: Dual specificity protein kinase CLK4 (Homo sapiens) (UniProt Q9HAZ1); assay: qHTS Assay for Inhibitors of CDC-like Kinase 4 (Kinase-Glo Assay) (AID 1770); details: recombinant Clk4, Kinase-Glo ATP depletion luminescence; series mostly up to 66.7 µM; note: % is set by controls: 0 for no effect and ±100 for the full control effect; nearly all actives have a fitted effect of over 65% in size
Sequence of Dual specificity protein kinase CLK4 (Homo sapiens) (Q9HAZ1 whole entry, looked up): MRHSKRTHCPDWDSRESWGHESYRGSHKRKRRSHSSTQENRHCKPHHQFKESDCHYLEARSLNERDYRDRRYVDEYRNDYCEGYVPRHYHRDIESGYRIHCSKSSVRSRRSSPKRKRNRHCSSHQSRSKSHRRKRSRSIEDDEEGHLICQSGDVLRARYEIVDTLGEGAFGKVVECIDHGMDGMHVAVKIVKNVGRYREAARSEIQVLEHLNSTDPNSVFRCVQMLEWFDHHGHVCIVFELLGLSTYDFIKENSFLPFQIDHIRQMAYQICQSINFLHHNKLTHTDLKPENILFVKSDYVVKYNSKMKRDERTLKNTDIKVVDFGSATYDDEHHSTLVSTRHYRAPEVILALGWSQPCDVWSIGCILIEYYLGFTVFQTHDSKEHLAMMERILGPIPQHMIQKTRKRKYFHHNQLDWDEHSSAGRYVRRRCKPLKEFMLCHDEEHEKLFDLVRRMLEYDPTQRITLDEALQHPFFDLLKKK
Summary of the method: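 Luminescent ATP-depletion read-out (Kinase-Glo) after 4.5 h room-temperature reaction of Clk4 (25 nM final) with RS peptide (100 uM) and ATP (1 uM), pH 7.5 Tris buffer with MgCl2 and DTT.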

[10] = target: Dual specificity protein kinase CLK4 (Homo sapiens) (UniProt Q9HAZ1); assay: qHTS Assay for Inhibitors of CDC-like Kinase 4 (ADP-Glo Assay) (AID 1771); details: recombinant CLK4, ADP-Glo luminescence; series mostly up to 80 µM; note: % is set by controls: 0 for no effect and ±100 for the full control effect; nearly all actives have a fitted effect of over 70% in size
Summary of the method: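 Compounds are pin-transferred onto substrate mix (100 uM RS peptide, 1 uM ATP), then 25 nM Clk4 is added. After 1 hr at room temperature, ADP-Glo reagent runs 45 min, detection reagent 30 min, then luminescence is read.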

[11] = target: Dual specificity protein kinase CLK4 (Homo sapiens) (UniProt Q9HAZ1); assay: qHTS Assay for Inhibitors of CDC-like Kinase 4 (ADP-FP Assay) (AID 1795); details: Transcreener ADP fluorescence polarization; series mostly up to 50 µM;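 note: recombinant human CLK4 phosphorylating RS repeat peptide at 1 µM ATP; % is set by controls: 0 for no effect and ±100 for the full control effect; nearly all actives have a fitted effect of over 60% in size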
Summary of the method: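 Kinase activity was measured as ADP production using Transcreener orange tracer (4 nM) and ADP antibody (1 ug/mL) fluorescence polarization, with ADP calculated from a calibration curve. The 1 h reaction contained 6.25 nM Clk4, 1 uM ATP and 100 uM RS peptide at pH 7.5 with Mg2+.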

[12] = target: Ubiquitin carboxyl-terminal hydrolase 1 (Homo sapiens) (UniProt O94782); assay: Inhibitors of USP1/UAF1: Pilot qHTS (AID 504865); details: purified USP1/UAF1, Ub-rhodamine cleavage fluorescence; series mostly up to 54.9 µM;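 note: rhodamine fluorescence freed from ubiquitin-rhodamine substrate followed over time; top concentration of the series differs between compounds; % is set by controls: 0 for no effect and ±100 for the full control effect; nearly all actives have a fitted effect of over 35% in size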
Sequence of Ubiquitin carboxyl-terminal hydrolase 1 (Homo sapiens) (O94782 whole entry, looked up): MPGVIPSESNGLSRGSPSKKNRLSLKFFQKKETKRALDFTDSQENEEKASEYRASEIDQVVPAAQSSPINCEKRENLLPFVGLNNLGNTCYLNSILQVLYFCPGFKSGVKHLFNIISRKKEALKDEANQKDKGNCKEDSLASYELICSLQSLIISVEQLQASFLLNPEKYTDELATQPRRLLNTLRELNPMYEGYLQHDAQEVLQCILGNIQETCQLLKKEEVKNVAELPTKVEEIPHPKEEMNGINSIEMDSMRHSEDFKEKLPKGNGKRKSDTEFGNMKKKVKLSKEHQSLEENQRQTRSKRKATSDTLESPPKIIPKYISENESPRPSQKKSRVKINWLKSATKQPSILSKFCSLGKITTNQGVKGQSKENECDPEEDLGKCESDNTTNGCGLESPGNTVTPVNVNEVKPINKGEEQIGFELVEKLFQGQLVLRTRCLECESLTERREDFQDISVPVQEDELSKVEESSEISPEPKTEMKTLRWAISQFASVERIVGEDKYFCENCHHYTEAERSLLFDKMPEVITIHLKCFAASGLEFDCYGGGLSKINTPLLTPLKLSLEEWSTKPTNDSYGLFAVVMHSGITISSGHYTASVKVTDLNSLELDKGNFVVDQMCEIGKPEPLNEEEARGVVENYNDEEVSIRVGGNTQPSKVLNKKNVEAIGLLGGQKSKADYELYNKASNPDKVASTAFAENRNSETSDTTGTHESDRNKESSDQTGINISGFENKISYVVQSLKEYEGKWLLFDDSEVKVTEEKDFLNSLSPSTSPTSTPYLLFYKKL
Summary of the method: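 Deubiquitinase activity followed as kinetic rhodamine fluorescence release from 150 nM Ub-Rho. 1 nM USP1/UAF1 with compound, after 15 min room-temperature preincubation, in HEPES pH 7.8 buffer containing TCEP, EDTA, BSA and Tween-20.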

[13] = Primary qHTS for small molecule stabilizers of the endoplasmic reticulum resident proteome: Secreted ER Calcium Modulated Protein (SERCaMP) assay (AID 1508630); details: SH-SY5Y GLuc-SERCaMP (Gaussia luciferase released on ER calcium loss) secretion, thapsigargin, luminescence; series mostly up to 38.4 µM; note: % is set by controls: 0 for no effect and ±100 for the full control effect
Summary of the method: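 The SH-SY5Y reporter protocol was run at 3 concentrations up to 38.3 uM (primary) or 11 concentrations (follow-up): 16 h compound, 100 nM thapsigargin for 4 h, then extracellular luciferase luminescence.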

[14] = target: Cytochrome P450 1A2 (Homo sapiens) (UniProt P05177); assay: p450-cyp1a2 (AID 410; calls by dose curve; note: potency is the fitted concentration of half-maximal effect); details: recombinant CYP1A2, luciferin-ME demethylation, luminescence; series mostly up to 57 µM
Sequence of Cytochrome P450 1A2 (Homo sapiens) (P05177 whole entry, looked up): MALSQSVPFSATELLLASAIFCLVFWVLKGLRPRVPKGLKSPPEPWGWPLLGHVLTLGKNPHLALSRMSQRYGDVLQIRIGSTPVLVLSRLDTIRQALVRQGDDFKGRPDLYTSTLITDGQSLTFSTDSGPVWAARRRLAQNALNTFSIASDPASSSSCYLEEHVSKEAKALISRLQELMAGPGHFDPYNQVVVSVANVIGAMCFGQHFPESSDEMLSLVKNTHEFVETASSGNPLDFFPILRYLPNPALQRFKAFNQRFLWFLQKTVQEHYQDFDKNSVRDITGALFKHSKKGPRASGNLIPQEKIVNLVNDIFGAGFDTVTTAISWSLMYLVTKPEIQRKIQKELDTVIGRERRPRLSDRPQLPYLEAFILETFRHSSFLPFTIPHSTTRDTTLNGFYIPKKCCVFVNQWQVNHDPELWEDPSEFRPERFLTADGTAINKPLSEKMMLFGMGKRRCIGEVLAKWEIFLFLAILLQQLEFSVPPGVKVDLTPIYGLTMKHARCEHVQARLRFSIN
Summary of the method: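 O-Demethylation of luciferin 6' methyl ether by human CYP1A2 is monitored as luciferase luminescence. Substrate sits at Km (100uM); enzyme is 20nM. Values are scaled to 57 uM furafylline as maximal inhibition.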

[15] = target: Cytochrome P450 3A4 (Homo sapiens) (UniProt P08684); assay: qHTS Assay for Activators of Cytochrome P450 3A4 (AID 885); details: recombinant CYP3A4, Luciferin-PPXE luminescence, 60 min; series mostly up to 57.1 µM; note: nearly all actives have a fitted effect of over 65% in size
Sequence of Cytochrome P450 3A4 (Homo sapiens) (P08684 whole entry, looked up): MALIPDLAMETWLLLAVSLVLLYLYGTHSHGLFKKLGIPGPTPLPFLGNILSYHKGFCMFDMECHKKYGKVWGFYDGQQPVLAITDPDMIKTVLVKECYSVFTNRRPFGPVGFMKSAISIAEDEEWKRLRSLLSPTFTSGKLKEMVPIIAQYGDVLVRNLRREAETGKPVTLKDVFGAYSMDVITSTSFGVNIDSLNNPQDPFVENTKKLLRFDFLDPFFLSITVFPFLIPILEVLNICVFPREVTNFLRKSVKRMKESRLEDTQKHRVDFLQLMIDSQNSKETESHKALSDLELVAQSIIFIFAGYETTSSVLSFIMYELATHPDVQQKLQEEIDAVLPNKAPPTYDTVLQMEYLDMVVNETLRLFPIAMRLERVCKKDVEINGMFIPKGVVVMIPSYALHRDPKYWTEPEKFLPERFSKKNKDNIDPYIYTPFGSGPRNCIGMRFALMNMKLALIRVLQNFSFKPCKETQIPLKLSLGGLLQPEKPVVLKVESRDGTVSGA
Summary of the method: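 Luminescent readout of luciferin formed from 25 uM Luciferin-PPXE (KM level) by 20 nM CYP3A4 in 200 mM KPO4, with 60 min NADPH-driven reaction at room temperature after 10 min compound exposure. Ketoconazole (57 uM) defined 100% inhibition.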

COc1ccc(-c2nc3cnc(N(C)C)nc3n(C)c2=O)cc1
inactive: Potency [1] > 11.4 µM | activity change, negative = inhibition [2] 11% | activity change, negative = inhibition [3] 6.21% | activity, negative = inhibition [4] 10.4% | Potency [5] > 9.22 µM | Potency [6] > 46 µM | Potency [7] | Potency [8] | Potency [9] | Potency [10] | Potency [11] | Potency [12] | outcome [13]

COc1ncc2nc(-c3ccc(Cl)cc3)c(=O)n(CCC#N)c2n1
inactive: Potency [1] > 11.4 µM | activity change, negative = inhibition [2] -9.68% | activity change, negative = inhibition [3] 3.96% | activity, negative = inhibition [4] -4.68% | Potency [5] > 9.22 µM | Potency [6] > 46 µM | Potency [7] | Potency [8] | Potency [9] | Potency [10] | Potency [11] | Potency [12] | outcome [13]

CN(C)C(=O)c1ccc(-c2cncnc2N(C)Cc2ccco2)cc1
inactive: Potency [1] > 11.4 µM | activity change, negative = inhibition [2] -9.99% | activity change, negative = inhibition [3] -12.8% | activity, negative = inhibition [4] 3.83% | Potency [5] > 46 µM | Potency [6] > 46 µM | Potency [7] | Potency [8] | Potency [9] | Potency [10] | Potency [11] | Potency [12] | outcome [13]

COc1ccc(-c2nc3cnc(OC)nc3n(-c3ccccc3)c2=O)cc1
inactive: Potency [1] > 11.4 µM | activity change, negative = inhibition [2] -6.09% | activity change, negative = inhibition [3] 10.5% | activity, negative = inhibition [4] -1.78% | Potency [5] > 9.22 µM | Potency [6] > 46 µM | Potency [7] | Potency [8] | Potency [9] | Potency [10] | Potency [11] | Potency [12] | outcome [13]

COc1ncc2nc(-c3ccccc3)c(=O)n(C3CC3)c2n1
inactive: Potency [1] > 11.4 µM | activity change, negative = inhibition [2] -10.7% | activity change, negative = inhibition [3] 7.49% | activity, negative = inhibition [4] -13.4% | Potency [5] > 9.22 µM | Potency [6] > 46 µM | Potency [7] | Potency [8] | Potency [9] | Potency [10] | Potency [11] | Potency [12] | outcome [13]

COc1ncc2nc(C)c(=O)n(Cc3ccc(F)cc3)c2n1
inactive: Potency [1] > 11.4 µM | activity change, negative = inhibition [2] -12.3% | activity change, negative = inhibition [3] -2.65% | activity, negative = inhibition [4] -17.5% | Potency [5] > 9.22 µM | Potency [6] > 46 µM | Potency [7] | Potency [8] | Potency [9] | Potency [10] | Potency [11] | Potency [12] | outcome [13]

COc1ccc(-c2nc3cnc(N(C)C)nc3n(Cc3cccs3)c2=O)cc1
active: Potency [14] 1.58 µM
inactive: Potency [1] > 11.4 µM | activity change, negative = inhibition [2] 17.1% | Potency [5] > 9.22 µM | Potency [6] > 46 µM | Potency [15] | Potency [9] | Potency [10] | Potency [11] | Potency [12] | outcome [13]

COc1cccc(-c2cncnc2Nc2ccccc2)c1
inactive: Potency [1] > 11.4 µM | activity change, negative = inhibition [2] -6.33% | activity change, negative = inhibition [3] 0.84% | activity, negative = inhibition [4] -2.57% | Potency [5] > 46 µM | Potency [6] > 46 µM | Potency [7] | Potency [9] | Potency [10] | Potency [11] | Potency [12] | outcome [13]

N#CCCn1c(=O)c(-c2ccccc2)nc2cnc(N3CCOCC3)nc21
active: Potency [14] 10 µM
inactive: Potency [1] > 11.4 µM | activity change, negative = inhibition [2] 20.5% | Potency [5] > 9.22 µM | Potency [6] > 46 µM | Potency [7] | Potency [8] | Potency [9] | Potency [10] | Potency [11] | Potency [12] | outcome [13]

COCCn1c(=O)c(C)nc2cnc(N3CCOCC3)nc21
inactive: Potency [1] > 11.4 µM | activity change, negative = inhibition [2] -1.95% | activity change, negative = inhibition [3] -1.73% | activity, negative = inhibition [4] -12.9% | Potency [5] > 9.22 µM | Potency [6] > 46 µM | Potency [7] | Potency [8] | Potency [9] | Potency [10] | Potency [11] | Potency [12] | outcome [13]
